The values below come from the OligoGym collection.
Further: reference of the scale not given here.

In one assay the target is COPS8. In words: pooled miR-30 sensor sort-seq; sequence = guide strand. The note with it: shRNA.
As for TTGCAGATTTTATAGCAGGTGG, the sensor-assay potency score (higher = more potent) was -0.905.
In turn, TTACATTTCTACGTTTGTCAGT displayed a sensor-assay potency score (higher = more potent) of -0.228.
TTTTCCAAAGATATCTTGCATT registered a sensor-assay potency score (higher = more potent) of -0.738.
The sequence ATTCTTTGTCCTACTGACCAAA returned a sensor-assay potency score (higher = more potent) of -1.48.
In the case of TATTTTATCACATAGTAAGGAA, the sensor-assay potency score (higher = more potent) is -0.329.
Same read-out and setting: the same measure for TTCTTTTCCAAAGATATCTTGC: -0.431; for TTGATGGTTGTATAGATCCCAG: -1.45; for TATGGAGCAAATATAAAGCTAG: -0.121.
Take TTGTTGCATCTCTAAGTGCTTC: the sensor-assay potency score (higher = more potent) is -1.16.
On the same count and under the same terms, then TAGAAGCTGACCATACACTGGG, with 0.625; and TTTCTGGGCAGAACCATTCTTG, with -0.632; and TTTTTGAAACTAAAGGCGCTTT, with -0.00727.

For a further assay, the target named is COQ3. Described as above. The note with it: shRNA.
Consider TATGGTTCTGTATTCATTGAAA, for which the sensor-assay potency score (higher = more potent) was -1.12.
Same read-out and setting: then TTAATGTTCTCATCCACAGGGT, with 0.284; and TAGTAATGAATAAAGAACCACC, with -0.744; and TAGAGCATTCCTACCACTGTTT, with -0.0231.
TTCTTCACATAAACCGCCGAGG registered a sensor-assay potency score (higher = more potent) of -1.27.
Still for that read-out and setting: then TTGAAAACATCAGATATCCAAG, with -0.816.
Still for that read-out and setting: the same measure for AAACAGGAAAAGATCGTCCTGT: 0.479; for TAACACTTGACAGCAGCACTGT: -0.0361.
Same read-out and setting: then TAGGATTTGAACCATATGGTTC, with -0.787.
TTAGCTTGGAGCTCTTCTGTTT: the sensor-assay potency score (higher = more potent) was -0.684.
Consider TTAATCTGTAGAGTCCCACTGA, for which the sensor-assay potency score (higher = more potent) came out at 0.477.
The same measure, in the same setting: then TACCTGAAACTCTTTATTCTGT, with -0.297.

Another assay concerns the target COQ9. Described as above. The note with it: shRNA.
In the case of TTCATTGCATCATTAACCCGGT, the sensor-assay potency score (higher = more potent) stood at 0.189.
Take TTTTCAATCACACAGTTGCAGT: the sensor-assay potency score (higher = more potent) was -1.24.
Sequence TTCTGCTCATCTGAAGACCTTA returned a sensor-assay potency score (higher = more potent) of -0.0401.
Still for that read-out and setting: then TTGGTCTGGTATTAGGAACTGA, with -0.609; and TCTAGCACACGTGTGAGCCGGG, with 0.25; and TATTAGCTCACTGCCATCCTTC, with -0.456.
The same measure, in the same setting: the same measure for TTGTGTTGTAGATGGCAGCCAG: -0.498.
Turning to TTTCAAAGCTCTTTCAATCTGT, the sensor-assay potency score (higher = more potent) was 0.272.
With TAGTCCTCCTCCTCCTCGCCGC, the sensor-assay potency score (higher = more potent) is -1.01.
TATTAGGAACTGAAGAAGCAGC showed a sensor-assay potency score (higher = more potent) of -1.33.
Still for that read-out and setting: then TCCTCTTCTAGCACACGTGTGA, with -0.72.
On the same count and under the same terms, the same measure for ATCATCACCAGCTCTGTTGTGT: -0.201.

A further assay concerns the target CORIN. The assay is described as above. Particulars: shRNA.
For the sequence TTGAACTTTCATACAATCGTGA, the sensor-assay potency score (higher = more potent) was found to be 0.765.
Same read-out and setting: then TTATTCAGACTGTTGTTCGGGT, with 0.501.
The same measure, in the same setting: then TAAATCTGTCTTTTAATCCATT, with -1.02.
